Sampled rows, rich in hits. Any-hit rate of the full collection: about 3.7%.
Anthrax LF prot = Bacillus anthracis LF protease inhibitors, primary screen, biochemical, multiplex microsphere, MLPCN library; Lethal factor (Bacillus anthracis), P15917; multiplex microsphere protease cleavage assay; inhibition, % at 10 µM; 0.12% of 360,000 active; AID 588501, 2011; note: plate controls were buffer without enzyme for full effect and enzyme alone for no effect
Autofluor counter = flagged as autofluorescent in microsphere protease counterscreen; compound autofluorescence counterscreen, microsphere flow cytometry; hits give high values; fluorescence intensity (no concentration beside the values); 3.1% of 360,000 active; in the data active = fluorescence intensity above about 16000; inconclusive = no clear call, values can overlap the other calls
BJeLR lethal = MLPCN primary cell-based screen for lethality selective to Ras in HRASV12 cells. 0.17% of 300,000 active. BJeLR (HRASV12) viability, CellTiter-Glo ATP luminescence, 48 h. AID 1554, 2009. inhibition, % (concentration not given with the values); in the data active = inhibition above about 50%; inconclusive = no clear call, values can overlap the other calls
BoNT F protease = BoNT/F light chain protease inhibitors, primary screen, biochemical, flow cytometry, MLPCN library | Botulinum neurotoxin type F light chain protease (Clostridium botulinum) | Multiplex microsphere protease cleavage assay | inhibition, % at 10 µM | 0.22% of 360,000 active | AID 588497, 2011; in the data active = inhibition above about 35%, passing the limit was not always enough; inconclusive = no clear call, values can overlap the other calls; note: plate controls were buffer without enzyme for full effect and enzyme alone for no effect
BoNT A protease = BoNT/A light chain protease inhibitors, primary screen, biochemical, flow cytometry, MLPCN library | 0.17% of 360,000 active | inhibition, % at 10 µM | multiplex microsphere protease substrate cleavage | Botulinum neurotoxin type A light chain protease (Clostridium botulinum A str. ATCC 3502); note: plate controls were buffer without enzyme for full effect and enzyme alone for no effect
BH1578 lux ind = inducers of Vibrio cholerae quorum light production without autoinducers, primary screen, BH1578 luxS cqsA deficient, single point; V. cholerae BH1578 lux reporter, luminescence, 6 h; activation, % at 18.7 µM; 0.16% of 350,000 active; AID 588436, 2011; in the data active = activation mostly above about 9.7%, no sharp cut-off; inconclusive = no clear call, values can overlap the other calls; inactive = mostly below about 3.7%
Starred values were filed as active, the others as inactive; i = inactive; ? = inconclusive; nt = no result given. Cut-off read from the data, not from the text of the source, unless noted: active = inhibition above about 30%; inconclusive = no clear call, values can overlap the other calls; inactive = below that.

SMILES	Anthrax LF prot	Autofluor counter	BJeLR lethal	BoNT F protease	BoNT A protease	BH1578 lux ind
Cc1nc2c(C(=O)NCc3ccc4c(c3)OCO4)c[nH]n2c(=O)c1Cl	2	25275*	0	-6	-4	0
O=P(Cc1cccc2ccccc12)(c1ccccc1)c1ccccc1	-1	2831	nt	0	0	-7
N#C/C(=C\C=C\c1ccccc1)C(=O)Nc1ccccc1	1	2676	-8	-1	0	-3
Cc1cc2c(C)ccc(C)c2nc1SCC(=O)c1cccs1	4	4309	-3	-7	0	-1
Cc1ccccc1NC(=O)Cc1nnc(SCC(=O)c2ccc(Br)cc2)n1C	-3	18692*	-23	7	?	i
CCn1c(SCC(=O)N2CCCCC2)nnc1-c1ccc(S(=O)(=O)N2CCN(C)CC2)cc1	0	16315*	3	3	1	1
CC12CCC(C(=O)NCc3ccc(Cl)cc3)(OC1=O)C2(C)C (configuration not stated)	3	21504*	-2	-3	-3	-1
CCOC(=O)C1=C(C)Nc2ncnn2C1/C=C/c1ccccc1 (configuration not stated)	-10	20063*	-1	5	4	0
COc1cc(C2=NOC(C(=O)Nc3ccc(C)cc3)C2)cc(OC)c1OC (configuration not stated)	-2	19324*	-5	1	2	1
O=c1[nH]c(CSc2nnc(-c3ccncc3)n2Cc2ccco2)nc2ccccc12	-1	22482*	5	-4	?	-1
C[C@H](O)CNC(=O)c1[nH]cnc1C(=O)Nc1cccc(Cl)c1	-4	3340	nt	8	0	-1
O=C(Nc1cccc(S(=O)(=O)N2CCCC2)c1)c1cccc(S(=O)(=O)N2CCOCC2)c1	-8	3115	nt	-2	0	0
CN(C)c1ccc(CNn2cnnc2SCc2ccccc2F)cc1	-3	19034*	0	13	10	i
CCCc1nc2ccc(C)cn2c1Cc1ccc(OC)cc1C	-1	4587	nt	-14	4	nt
COc1cc2c(cc1OC)-c1cc(NC3CCCC3)nc(=O)n1CC2	-4	22438*	4	1	?	i
COc1ccc(NC(=O)N2CCCC2)cc1OC	1	16119	6	4	1	-3
CC(C)NC(=O)CCNS(=O)(=O)c1ccc(Br)cc1	-1	24137*	0	-3	-3	i
CCOC(=O)c1cc(OC(=O)c2cccc([N+](=O)[O-])c2)n(-c2ccccc2)n1	0	17208*	4	-3	?	0
COc1cccc(CNC(=O)Cn2nc(-c3ccc(Cl)cc3)ccc2=O)c1	-1	21110*	nt	-3	-1	0
COc1ccc(NC(=O)CN2CCN(CC(=O)Nc3ccccc3OC)CC2)c(OC)c1	2	3927	20	-20	-5	-1
O=c1cccc2n1CC1CC2CN(Cc2cccc(Cl)c2Cl)C1 (configuration not stated)	0	20838*	-4	-1	0	0
COc1cccc(NC(=O)COC(=O)c2c3c(nc4ccccc24)CCC(C)C3)c1 (configuration not stated)	0	19387*	-4	0	4	0
O=C(c1ccccc1)N1CCN(C(=O)C2CC2)CC1	-1	5927	-16	2	-1	0
C#CCn1cc2c(c1-c1ccccc1)c(=O)n(C)c(=O)n2C	4	4001	nt	0	0	0
CCn1c(SCC(=O)Nc2ccc(Cl)cc2)nc2nc3c(cc2c1=O)CCCC3	-2	7489	-4	5	2	0
Cc1ccc(C)c2c1cc(C)c1nnc(SCc3ccccn3)n12	-3	26246*	0	-5	-5	-7
O=C(c1ccc(N2CCOCC2)nc1)N1CCOCC1	3	7981	3	1	0	2
CCCNCc1cc(OC)c(OCC(=O)Nc2ccccc2)cc1Br	-3	4051	7	-9	-1	i
CC(=O)c1cccc2c1OC(C)C(=O)N2Cc1ccc(Cl)cc1 (configuration not stated)	1	3657	nt	-2	1	i
